Test results published in PubChem BioAssay AID1159506 (National Center for Advancing Translational Sciences (NCATS), 2015).
Over roughly 59,000 sequences, the read-out has its median near -0.00055; the lowest 2% begin near -2. Shown is part of a subset that was picked to be rich in the lowest values.

Assay: Identification of proteins required for the processing of the EWS-FLI1 nascent transcript;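 further: robust z of luciferase light less the median z of siRNAs with the same seed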
Conditions: TC32 Ewing sarcoma NR0B1-luc vs CMV-luc (EWS-FLI1 target promoter against control promoter), 48 h; screened at 20 nM (by protocol)
Procedure, shortened: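 Three siRNAs per gene, each in a separate well at 20 nM, were transfected into TC32 cells bearing either reporter construct. Luminescence was measured two days on, and per-gene comparison relied on seed-corrected Z values.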

Sequence	seed-corrected z-score
UUCAUACUGAAGAUUUUCC against ZNF157	-0.0023
UCAGGUGUAGGAUUCCGAC against XAGE2	-2.85
UAUCAUAUGAUGCAUAAGC against ANGPTL5	0.711
UAGCGAUUGUGAAUCUUGC against RNF19A	-0.443
AAUGUUAACGAUGAAGAAG against ADRB2	0.292
AAACUCUUUAGGAAAGAUG against POLR2D	-0.98
UUUAGGAACCUUGACUAGC against GTF2F2	0.153
UUUCGAAUACCAGCUAUCC against KLHL7	0.0747
AUACGAUAAAUAGCAGCUG against OR2D2	-0.266
UCAAUUCCCAGGGUAAAGG against PIGN	-2.84
UAUCUAGUGCAGUAUAUCG against COPS2	0.174
UAUUUCACAACAGGCACCG against MYO1C	-2.29
UUCCGUAAUGUUGCGCAUG against CORO6	0.106
UAUGCUCCUCCCGACAAGU against HMGB1P1	0.175
UGUAGAGAUGCGGUGGUCC against BIRC5	-2.18
UUUCAUAAUUGUCUCACUG against MTHFD2	0.341
UUUCAGCUUCUUGUACUGG against ROCK1P1	-2.99
UAUAGGCCUGCUGAGAUCG against GALT	0.826
UAAUUGACCAGCUUACUAC against PRAMEF2	1.04
UUUAUGACCUCAUUAAGUC against LHCGR	0.284
UGGAUUGUCAACACCAAUG against CCT2	-0.17
UUUGUGAUAGACUUCUUUC against CFAP126	1.14
AACUUGAGGAGGGUAAGUG against SERPINF2	-2.44
UGGUUGAUCAAUGCGAUAG against C11orf54	-0.331
UCCUUUAACGGGAUCUUGU against PI3	0.267
